High-throughput results (PubChem BioAssay)
This is a sample that favours compounds with a hit; in the whole collection about 2.9% have one here.
PAFAH1B2 inh: inhibitors of human PAFAH1B2; recombinant PAFAH1B2, FP-rhodamine activity probe, fluorescence polarization; P68402; AID 492953; 1.2% of 340,000 active; inhibition, % at 3.39 µM;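 active = inhibition above the mean of all tested compounds plus 3 SD, cut at about 24% in these data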;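 note: 0% = enzyme with DMSO and 100% = wells lacking PAFAH1B2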
PME-1 primary: blocks human protein phosphatase methylesterase 1; recombinant PME-1, FP-Rh probe fluorescence polarization; Q9Y570; 0.53% of 320,000 active; inhibition, % at 5.9 µM;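 active = inhibition above the campaign mean of all compounds plus 3 SD, cut at about 26% in these data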;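 note: competitive labeling of PME-1 active site by serine hydrolase directed probe; 0% = PME-1 with DMSO and 100% = wells lacking PME-1 enzyme; inhibitors block probe labeling so polarization falls and inhibition rises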
pPAFAH FP inh: inhibitors of human plasma PAF acetylhydrolase (pPAFAH). Q13093. recombinant pPAFAH, FP-rhodamine probe fluorescence polarization. inhibition, % at 3.39 µM. 1.5% of 330,000 active. AID 463082;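 active = inhibition above the mean inhibition across the screen plus 3 SD, cut at about 25% in these data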;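 note: inhibitors block binding of the rhodamine activity-based probe so polarization drops; 0% = enzyme with DMSO and 100% = wells lacking pPAFAH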
Target sequence (Q13093 whole entry, looked up): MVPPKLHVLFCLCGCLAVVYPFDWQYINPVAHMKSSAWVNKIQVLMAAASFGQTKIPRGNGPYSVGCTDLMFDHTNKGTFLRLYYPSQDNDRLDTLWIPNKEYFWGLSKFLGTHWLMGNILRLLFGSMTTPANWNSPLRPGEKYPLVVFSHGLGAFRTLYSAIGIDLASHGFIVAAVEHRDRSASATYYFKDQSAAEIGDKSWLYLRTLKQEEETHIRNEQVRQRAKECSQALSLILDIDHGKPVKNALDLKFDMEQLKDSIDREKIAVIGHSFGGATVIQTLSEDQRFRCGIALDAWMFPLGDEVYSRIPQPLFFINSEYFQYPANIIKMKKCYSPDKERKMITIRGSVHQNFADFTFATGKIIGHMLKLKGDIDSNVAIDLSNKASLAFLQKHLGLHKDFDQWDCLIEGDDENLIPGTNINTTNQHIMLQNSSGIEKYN
PAFAH2 FP inh: inhibitors of human PAFAH2. recombinant PAFAH2, FP-rhodamine activity probe, fluorescence polarization. inhibition, % at 3.39 µM. 0.99% of 340,000 active;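 active = inhibition above the mean over all tested compounds plus 3 SD, cut at about 30% in these data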;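 note: inhibitors block probe labeling of enzyme so polarization drops; 0% = enzyme with DMSO and 100% = wells lacking PAFAH2 protein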
Fam108B inh: Fam108B inhibition, counter-screen for RBBP9 inhibitors; recombinant Fam108B, FP-Rh probe fluorescence polarization; inhibition, % at 9.51 µM; 0.33% of 300,000 active;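 active = inhibition above the screen mean inhibition plus 3 SD, computed separately per campaign, cut at about 18% in these data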;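 note: inhibitors lower polarization as less probe binds the enzyme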
PAFAH1B3 FP inh: PAFAH1B3 (human) inhibition | Q15102 | 0.28% of 340,000 active | recombinant PAFAH1B3, FP-rhodamine probe, fluorescence polarization | AID 492972 | inhibition, % at 3.39 µM;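 active = inhibition above the screen-wide average of all tested compounds plus 3 SD, cut at about 25% in these data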;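 note: 0% = enzyme with DMSO only and 100% = wells lacking PAFAH1B3 protein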
* hit, by the source's call; · = no result given.

SMILES | PAFAH1B2 inh | PME-1 primary | pPAFAH FP inh | PAFAH2 FP inh | Fam108B inh | PAFAH1B3 FP inh
Cc1ccc(N2C(=O)N3[C@H](c4ccc(F)cc4)[C@@H]4C(=O)N(C5CCCCC5)C(=O)[C@@H]4[C@]3(Cc3ccccc3)C2=O)cc1 | -4 | -3 | 4 | 0 | -9 | 8
Cc1ccc2cc(C#N)c(SCc3nnc(-c4ccccc4[N+](=O)[O-])o3)nc2c1 | 0 | 35* | 2 | 0 | 4 | 9
Cc1ccc(SCCC(=O)OCC(=O)Nc2ccc(S(N)(=O)=O)cc2)cc1 | 24* | 0 | 12 | -7 | 3 | -3
Cc1cccc(NC(=O)CCNC(=O)c2ccccc2)c1 | 1 | -1 | 7 | 3 | -1 | 3
Cc1cccc(C)c1OCC(=O)Nc1oc(-c2ccccc2)c(-c2ccccc2)c1C#N | -2 | -7 | -5 | -20 | -14 | 3
COc1ccc(S(=O)(=O)N(C)C[C@H]2Oc3ccc(NS(=O)(=O)c4ccccc4)cc3C(=O)N([C@H](C)CO)C[C@@H]2C)cc1 | 9 | · | 10 | 5 | · | 5
CCOC(=O)N1CC=C2C(C#N)=C(N)C(C#N)(C#N)[C@H](c3ccc(OCC)c(OCC)c3)[C@H]2C1 | 3 | 18 | 5 | -2 | 5 | 4
O=C1NC(=Nc2ccccc2)SC1Cc1cccc(Cl)c1Cl (stereo not given) | 1 | -3 | 29* | 0 | 1 | 1
O=c1[nH]cnc2c1c(-c1ccccc1)cn2-c1ccccc1 | -1 | 0 | 20 | 5 | -3 | 9
S=c1[nH]nc(-c2ccccc2Br)n1Cc1ccccc1 | 29* | 0 | 0 | 2 | 0 | 2
CCCCC/C=C\C/C=C\C/C=C\C/C=C\CCCC(=O)O | · | -4 | 47* | · | -5 | ·
CCc1ccc(C(=O)C[n+]2cccc3cc(OC)ccc32)cc1 | 5 | · | · | 6 | · | -2
Cc1cc(Cl)ccc1OCCCC(=O)NNC(=O)c1ccccc1O | 13 | -2 | 29* | 2 | -1 | 15
O=C1OC(CO)CN1Cc1ccccc1 (stereo not given) | 12 | 6 | 2 | 6 | -2 | 8
COc1ccc(-c2noc(CSc3ccccc3)n2)cc1OC | 24* | -3 | 14 | 7 | -2 | 7
COc1cccc(/C=C2\SC(=O)NC2=O)c1OCc1ccc(C(=O)O)cc1 | 11 | 4 | -2 | 6 | 4 | 14
O=C(O)c1cccc2cccc(-c3c4ccc(=O)c(O)c-4oc4c(O)c(O)ccc34)c12 | 62* | · | · | 69* | · | 66*
C1CCCCCC2(CCCCC1)OCC(CN1CCOCC1)O2 (stereo not given) | 26* | 0 | 4 | 9 | -4 | 6
COc1ccc(CN2C(=O)C(Cc3ccccc3)Nc3ncnc(N4CCc5ccccc5C4)c32)cc1 (stereo not given) | · | -4 | -1 | · | -5 | ·
CCN(CC)c1ccc(NC2CC(=O)N(CCc3ccc(OC)cc3)C2=O)cc1 (stereo not given) | 3 | 4 | 28* | 5 | 8 | 9
CCOc1ccc(NS(=O)(=O)c2ccc(C(=O)N(C)CC(=O)Nc3ccc(C)cc3)cc2)cc1 | 0 | 5 | 33* | 9 | 1 | 2
OCCC1CN(Cc2cc(F)ccc2F)CCN1CCCc1ccccc1 (stereo not given) | 3 | 0 | 0 | -2 | -3 | 3
CCCCNc1c(-c2cccc(-c3cc(C(C)=O)cs3)c2)nc2cc(C)ccn12 | 7 | 10 | 33* | 5 | 7 | 10
Cc1cc(S(=O)(=O)Nc2c(C)ccc3nsnc23)ccc1F | 5 | -1 | 3 | -4 | 1 | 7
CC(C)=CCC/C(C)=C/CNC(=O)C[C@H]1C[C@H](C(=O)N(C(C)C)C(C)C)[C@@]2(C)c3[nH]c4cc(-c5ccco5)ccc4c3CCN2C1=O | 6 | · | 27* | 5 | · | 12
Cn1c(-c2ccccc2)cc(=O)c2ccccc21 | 1 | 5 | 3 | -1 | -4 | -8
CCCC(=O)Nc1ncnc2c1ncn2[C@@H]1O[C@@H]2COP(=O)(O)O[C@H]2[C@H]1OC(=O)CCC | 5 | 0 | 3 | 0 | -6 | 5
CCNc1nc(Oc2c(Cl)cccc2Cl)cc(C(F)(F)F)n1 | 4 | -2 | 0 | 0 | 2 | -3
CCCc1cc(=O)[nH]c(SCC(=O)NC2CCCc3ccccc32)n1 (stereo not given) | 26* | 1 | -1 | 1 | -2 | -3
CC(=O)c1cccc(NC(=O)NCCc2ccc(Cl)cc2)c1 | 27* | -6 | -2 | 2 | -5 | -4
